# PubChem BioAssay AID651548 (Broad Institute, 2012)
# Among all 57,000 compounds or so, about 200 (0.35%) were called active.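 The calls were made as follows: active = mean inhibition of replicates at least 50% and every single replicate also reaching 50%; inconclusive = mean inhibition at least 50% but some replicate falls below 50%; inactive = mean inhibition under 50%.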 Many of the other results were omitted from the sample, so actives are more common in it than they were.
# Target: Histone-lysine N-methyltransferase EZH2 (Homo sapiens) (UniProt Q15910)
# Assay: EZH2/PRC2 methyltransferase inhibitors, primary screen, biochemical, DELFIA time-resolved fluorescence, single point (AID 651548);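 also: dimethyl H3K27 on biotinylated H3 21-44 peptide detected by antibody; plate controls were median neutral control wells for no effect and median positive control wells for full effect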
# Conditions: PRC2 H3K27 methylation, DELFIA TRF, 1 h; at 12.5 µM; hits give high values
# Histone-lysine N-methyltransferase EZH2 (Homo sapiens), sequence (Q15910 whole entry, looked up): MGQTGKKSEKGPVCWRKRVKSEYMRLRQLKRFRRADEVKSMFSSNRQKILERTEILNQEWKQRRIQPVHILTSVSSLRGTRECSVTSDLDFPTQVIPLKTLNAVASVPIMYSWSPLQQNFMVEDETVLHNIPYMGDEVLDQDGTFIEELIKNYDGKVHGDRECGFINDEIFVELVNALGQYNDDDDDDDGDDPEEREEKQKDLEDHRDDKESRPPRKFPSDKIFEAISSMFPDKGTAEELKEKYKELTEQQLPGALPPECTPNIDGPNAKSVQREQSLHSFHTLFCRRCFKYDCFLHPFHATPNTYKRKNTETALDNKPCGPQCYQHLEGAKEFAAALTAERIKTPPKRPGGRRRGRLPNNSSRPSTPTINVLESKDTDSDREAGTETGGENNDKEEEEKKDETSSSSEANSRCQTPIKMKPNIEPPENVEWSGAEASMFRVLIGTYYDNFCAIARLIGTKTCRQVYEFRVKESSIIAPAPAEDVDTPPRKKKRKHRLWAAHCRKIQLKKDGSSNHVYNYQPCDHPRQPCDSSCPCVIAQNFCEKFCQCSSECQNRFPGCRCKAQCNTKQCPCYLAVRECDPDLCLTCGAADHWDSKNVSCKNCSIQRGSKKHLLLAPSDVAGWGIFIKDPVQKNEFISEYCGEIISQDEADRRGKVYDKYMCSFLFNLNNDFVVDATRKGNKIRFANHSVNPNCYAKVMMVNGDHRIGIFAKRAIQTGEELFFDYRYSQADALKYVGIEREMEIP
row,Structure (SMILES),inhibition
1,O=C(C[C@@H]1C[C@@H]2c3cc(NS(=O)(=O)c4ccc(F)cc4)ccc3O[C@@H]2[C@H](CO)O1)NCc1cc(F)ccc1F,17% (inactive)
2,C[C@@H]1CCCCO[C@H](CN(C)C)[C@H](C)CN([C@@H](C)CO)C(=O)c2cc(NS(=O)(=O)c3ccccc3)ccc2O1,-7.21% (inactive)
3,CO[C@H]1CN(C)C(=O)c2ccc(NC(C)=O)cc2OC[C@@H](C)NC[C@H]1C,-8.55% (inactive)
4,O=C(CCCCCC(=O)Nc1ccccc1O)N/N=C/c1ccc(I)cc1,14.9% (inactive)
5,CCC(=O)N(C)C[C@H]1Oc2cc(C#CC3CC3)ccc2S(=O)(=O)N([C@H](C)CO)C[C@H]1C,-6.49% (inactive)
6,OC[C@@]1(O)CO[C@H](OC[C@H]2O[C@@H](OC(CCCCc3ccc(O)cc3)CCc3ccc(O)cc3)[C@H](O[C@H]3OC[C@](O)(CO)[C@H]3O)[C@@H](O)[C@@H]2O)[C@@H]1O (stereo partly drawn),99% (active)
7,CCCN1C[C@H](C)[C@@H](OC)CN(C)C(=O)c2ccc(NC(=O)C3CCOCC3)cc2OC[C@H]1C,7.14% (inactive)
8,C[C@H]1CN([C@@H](C)CO)C(=O)c2cccc(NC(=O)Nc3ccccc3)c2O[C@H]1CN(C)Cc1ccc(C(F)(F)F)cc1,-14.8% (inactive)
9,CO[C@@H](CN(C)S(=O)(=O)c1ccc(C)cc1)[C@@H](C)CN([C@@H](C)CO)S(=O)(=O)c1cccc(Cl)c1,9.64% (inactive)
10,CCCNC(=O)N(C)C[C@H]1Oc2cc(-c3ccncc3)ccc2S(=O)(=O)N([C@H](C)CO)C[C@@H]1C,2.1% (inactive)
11,CO[C@@H]1CN(C)C(=O)c2cc(NC(=O)C3CCC3)ccc2OC[C@H](C)N(C(=O)CN(C)C)C[C@@H]1C,-0.841% (inactive)
12,CCOC(=O)C1CCCN(C(=O)c2c[nH]n3c(=O)c(Cc4ccc(Cl)cc4)c(C)nc23)C1 (stereo not drawn),11.7% (inactive)
13,CC(C)NC(=O)N[C@@H]1CC[C@H](CC(=O)NCCN2CCCC2)O[C@@H]1CO,-11.4% (inactive)
14,CN(C)Cc1cn(CC[C@H]2CC[C@H](NC(=O)Nc3ccccc3F)[C@@H](CO)O2)nn1,24.4% (inactive)
15,CCC(=O)N1C[C@@H](C)[C@@H](OC)CN(C)C(=O)c2ccc(NC(=O)c3ccccc3)cc2OC[C@H]1C,2.93% (inactive)
16,CO[C@@H]1CN(C)C(=O)c2cc(NC(=O)C3CCOCC3)ccc2OC[C@@H](C)NC[C@@H]1C,5.55% (inactive)
17,CCCNC(=O)Nc1ccc2c(c1)OC[C@H](C)N(Cc1ccccc1)C[C@H](C)[C@H](OC)CN(C)C2=O,-21.6% (inactive)
18,O=C(NCC[C@@H]1CC[C@@H](NC(=O)C2CCCC2)[C@H](CO)O1)c1cnccn1,-12% (inactive)
19,CO[C@@H]1CN(C)C(=O)c2ccc(NC(=O)Nc3c(C)noc3C)cc2OC[C@@H](C)NC[C@H]1C,0.549% (inactive)
20,CCC(=O)Nc1ccc2c(c1)OC[C@H](C)N(CC1CCCCC1)C[C@@H](C)[C@H](OC)CN(C)C2=O,-10.4% (inactive)
21,O=C(C[C@@H]1C=C[C@H](NC(=O)C2CCC2)[C@@H](CO)O1)NCC1CC1,10.5% (inactive)
22,O=C(C[C@H]1C=C[C@@H](NC(=O)c2ccc(F)cc2)[C@@H](CO)O1)NCCc1ccncc1,-4.57% (inactive)

row,Structure (SMILES),inhibition
1,CO[C@H]1CN(C)C(=O)c2ccc(NS(C)(=O)=O)cc2OC[C@@H](C)N(Cc2ccccc2)C[C@H]1C,27.6% (inactive)
2,O=C(C[C@@H]1CC[C@H](NC(=O)Nc2ccc(F)cc2)[C@H](CO)O1)NCc1ccccn1,-0.96% (inactive)
3,CC(C)NC(=O)Nc1ccc2c(c1)CC(=O)N([C@H](C)CO)C[C@H](C)[C@@H](CN(C)C(=O)Nc1ccc(F)cc1)O2,-14.2% (inactive)
4,COc1ccc(CN2C[C@@H](C)[C@H](OC)CN(C)C(=O)c3cc(NC(C)=O)ccc3OC[C@@H]2C)cc1,-2.6% (inactive)
5,C[C@H]1CN([C@@H](C)CO)S(=O)(=O)c2ccc(-c3cccnc3)cc2O[C@H]1CN(C)C(=O)C1CCCCC1,0.754% (inactive)
6,CCC(=O)N1C[C@@H](C)[C@H](OC)CN(C)C(=O)c2ccc(NC(=O)c3cc(C)on3)cc2OC[C@H]1C,7.38% (inactive)
7,CO[C@@H](CN(C)C(=O)c1ccc2c(c1)OCO2)[C@@H](C)CN([C@H](C)CO)S(=O)(=O)c1ccccc1,-0.585% (inactive)
8,O=C(C[C@H]1C[C@@H]2c3cc(NC(=O)C4CCC4)ccc3O[C@@H]2[C@@H](CO)O1)NCCN1CCCCC1,1.25% (inactive)
9,COc1ccccc1C(=O)Nc1ccc2c(c1)C(=O)N(C)C[C@@H](OC)[C@@H](C)CN(C)[C@H](C)CO2,1.85% (inactive)
10,O=C(C[C@@H]1C=C[C@@H](NS(=O)(=O)c2ccc(F)cc2)[C@@H](CO)O1)NCCN1CCCCC1,7.22% (inactive)
11,CO[C@@H]1CN(C)C(=O)c2cc(NC(=O)c3cnccn3)ccc2OC[C@@H](C)N(CC2CC2)C[C@H]1C,-3.51% (inactive)
12,COCCNC(=O)C[C@H]1CC[C@H](NS(=O)(=O)c2ccc(C)cc2)[C@@H](CO)O1,-9.8% (inactive)
13,CCCNC(=O)Nc1ccc2c(c1)C(=O)N(C)C[C@H](OC)[C@H](C)CN(Cc1ccncc1)[C@H](C)CO2,-16.3% (inactive)
14,C[C@@H]1CN([C@@H](C)CO)C(=O)c2cc(-c3cccnc3)cnc2O[C@H]1CN(C)Cc1ccc(-c2ccccc2)cc1,7.86% (inactive)
15,O=C(CCCCCCC(=O)Nc1ccccc1O)N/N=C/c1ccc(Oc2ccccc2)cc1,60.3% (active)
16,CN(C)CC(=O)N[C@H]1CC[C@@H](CCNC(=O)C2CCCC2)O[C@@H]1CO,4.19% (inactive)
17,Cc1ccc(S(=O)(=O)N[C@@H]2CC[C@H](CCn3cc(-c4cccc(F)c4)nn3)O[C@@H]2CO)cc1,-11.1% (inactive)
18,CCCNC(=O)Nc1ccc2c(c1)OC[C@@H](C)N(CCC)C[C@H](C)[C@@H](OC)CN(C)C2=O,0.898% (inactive)
19,C/C=C/c1ccc2c(c1)O[C@H](CN(C)C(=O)C1CCCCC1)[C@@H](C)CN([C@@H](C)CO)S2(=O)=O,13.7% (inactive)
20,COc1cccc(C(=O)Nc2ccc3c(c2)OC[C@H](C)N(C(C)=O)C[C@@H](C)[C@@H](OC)CN(C)C3=O)c1,6.08% (inactive)
21,CO[C@H]1CN(C)C(=O)c2ccc(NC(=O)C3CCCC3)cc2OC[C@@H](C)NC[C@@H]1C,7.43% (inactive)
22,OC[C@H]1O[C@@H](OCc2ccccc2)[C@H](O[C@@H]2OC[C@](O)(CO)[C@H]2O)[C@@H](O)[C@@H]1O,10.5% (inactive)

row,Structure (SMILES),inhibition
1,C[C@@H]1CN([C@@H](C)CO)C(=O)Cc2cc(NC(=O)C3CCCCC3)ccc2O[C@H]1CN(C)C(=O)Nc1ccccc1,1.25% (inactive)
2,O=C(C[C@@H]1CC[C@H](NC(=O)C2CC2)[C@@H](CO)O1)NCc1ccncc1,3.36% (inactive)
3,C[C@@H]1CN([C@@H](C)CO)S(=O)(=O)c2ccc(-c3ccc(C#N)cc3)cc2O[C@H]1CN(C)Cc1ccccn1,5.38% (inactive)
4,CO[C@@H]1CN(C)C(=O)c2cc(NC(=O)NC3CCCCC3)ccc2OC[C@@H](C)N(C(C)=O)C[C@H]1C,0.307% (inactive)
5,Cc1ccccc1S(=O)(=O)NCC[C@@H]1CC[C@H](NC(=O)C2CC2)[C@@H](CO)O1,-14.1% (inactive)
6,COc1ccccc1-c1cccc(-c2nc(C(=O)N3CCN(C)CC3)cc3c2[C@H](CCO)N([S@@](=O)C(C)(C)C)C3)c1,1.13% (inactive)
7,CCCN(C)C[C@H]1Oc2cc(C#CCC3CCCC3)ccc2S(=O)(=O)N([C@@H](C)CO)C[C@@H]1C,10.9% (inactive)
8,CN(C)CCCNC(=O)C[C@H]1C=C[C@@H](NC(=O)Cc2cccnc2)[C@H](CO)O1,13.4% (inactive)
9,CCCN(C)C[C@H]1OCCCC[C@H](C)Oc2ccc(NS(=O)(=O)c3ccc(C)cc3)cc2C(=O)N([C@@H](C)CO)C[C@H]1C,-43.7% (inactive)
10,C[C@@H](NC(=O)C[C@H]1C[C@@H]2c3cc(NC(=O)c4ccc5c(c4)OCO5)ccc3O[C@@H]2[C@@H](CO)O1)c1ccccc1,-6.67% (inactive)
11,O=C(CN1CCOCC1)N[C@H]1CC[C@@H](CCNS(=O)(=O)c2ccccc2F)O[C@H]1CO,0.878% (inactive)
12,CCCC(=O)Nc1ccc2c(c1)C(=O)N(C)C[C@@H](OC)[C@@H](C)CN(C(=O)CC)[C@H](C)CO2,8.4% (inactive)
13,COCC(=O)N(C)C[C@@H]1Oc2ncc(-c3ccccc3OC)cc2C(=O)N([C@@H](C)CO)C[C@@H]1C,16.6% (inactive)
14,CO[C@@H]1CN(C)C(=O)c2cc(NC(=O)C3CC3)ccc2OC[C@H](C)N(C(=O)c2ccccc2F)C[C@H]1C,3.97% (inactive)
15,CC1=CCC(C(C)(C)O[C@@H]2O[C@H](COC(=O)c3cc(O)c(O)c(O)c3)[C@@H](O)[C@H](O)[C@H]2O)CC1 (stereo partly drawn),91.8% (active)
16,O=C(Nc1ccccc1F)N[C@@H]1CC[C@H](CCNC(=O)C2CC2)O[C@@H]1CO,-5.22% (inactive)
17,O=C(C[C@@H]1C=C[C@H](NC(=O)C2CCOCC2)[C@H](CO)O1)NCc1ccncc1,7.09% (inactive)
18,COc1cccc(-c2cnc3c(c2)C(=O)N([C@@H](C)CO)C[C@H](C)[C@H](CN(C)C(C)=O)O3)c1,1.62% (inactive)
19,COc1ccccc1CNC(=O)C[C@H]1C[C@H]2c3cc(NS(=O)(=O)c4ccc(F)cc4)ccc3O[C@H]2[C@@H](CO)O1,-7.14% (inactive)
20,O=C(N[C@H]1CC[C@@H](CCNS(=O)(=O)c2cccc(Cl)c2)O[C@@H]1CO)c1ccncc1,4.59% (inactive)
